# Data taken from PubChem BioAssay AID588855 (National Center for Advancing Translational Sciences (NCATS), 2011).
# Among all 410,000 compounds or so, about 5,000 (1.2%) were called active. Inconclusive results (about 13%) are left out. The sample holds actives, similar compounds and a random draw of the others, so the mix is not that of the screen. Calls follow the shape of the dose curve; as a rule, active = well fitted inhibition curve with a large enough effect; inconclusive = small, poorly fitted or top-dose-only effect; inactive = no such curve, though single readings can be large or run the other way.
# Experiment: qHTS for Inhibitors of TGF-b; also: nearly all actives have a fitted effect of over 65% in size
# Conditions: HepG2 CAGA-GFP TGF-b/SMAD3 reporter, GFP fluorescence, 18 h, TGF-beta stimulated, 500 pg/mL final; series mostly up to 46.1 µM; activity, negative = inhibition: at the top concentration
# In short: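 Smad-responsive CAGA-GFP expression was quantified in HEPG2 cells exposed to compounds and 500 pg/mL final TGF-beta for 18 h at 37 degrees C; unstimulated wells defined full inhibition.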
# % is scaled to controls: 0 for no effect and ±100 for the full control effect; potency is read from the fitted curve at half-maximal effect.
SMILES,"activity, negative = inhibition",Potency
O=C(CC(c1cccs1)N1Cc2ccccc2C1=O)Nc1ccc(F)c(F)c1 (configuration not stated),-4.52% (inactive),–
OCCNc1nc(Nc2ccc(Cl)c(Cl)c2)nc2ccccc12,–,11.2 µM (active)
SCc1nc2ccc(Cl)cc2[nH]1,-2.28% (inactive),–
O=C(NC1CCN(Cc2ccccc2)CC1)c1cc(Br)c(Br)[nH]1,-7.55% (inactive),–
Cc1c(Cl)cccc1NC(=O)C1CCCN(c2ncnc3onc(C)c23)C1 (configuration not stated),-13.3% (inactive),–
S=C(NCC1COc2ccccc2O1)Nc1ccc(Br)cc1 (configuration not stated),–,22.4 µM (active)
COc1ccccc1NC(=O)/C=C/C(N)=O,–,12.6 µM (active)
CC(=O)c1cccc(NC(=O)c2nc(-c3ccccc3)n(-c3cccc(C)c3)n2)c1,-25.9% (inactive),–
Cc1ccc(-c2noc(-c3nnn(-c4cccc(C(F)(F)F)c4)c3N)n2)cc1,9.38% (inactive),–
Cc1ccccc1-c1nc2scc(CCNC(=O)C(=O)Nc3ccc(F)cc3F)n2n1,-18.3% (inactive),–
CCOC(=O)c1cc2c(n(-c3ccc(C)cc3)c1=O)CCCC2=O,4.92% (inactive),–
C=COC(=O)N1CCN(/[N+]([O-])=N/Oc2ccc([N+](=O)[O-])cc2[N+](=O)[O-])CC1,–,10 µM (active)
COc1ccccc1-c1cc(C(F)(F)F)nc(S(=O)(=O)CCCC(=O)Nc2ccc(F)cc2F)n1,–,3.98 µM (active)
COc1ccc(OCCn2cc(C(=O)C3CCCCC3)c3ccccc32)cc1,-6.4% (inactive),–
CCCCNc1ccc(-c2nc(-c3ccncc3)no2)cc1[N+](=O)[O-],-16.9% (inactive),–
CCOc1ccc(S(=O)(=O)c2cn(Cc3ccccc3)c3ccc(OCC)cc3c2=O)cc1,-14.2% (inactive),–
Cc1cccc(OCCSc2nc3ccccc3n2CC(=O)N2CCCCC2)c1C,–,12.6 µM (active)
CCCN(CC1COc2ccccc2O1)C(=S)Nc1ccc(C)cc1 (configuration not stated),0% (inactive),–
COc1ccc(N2CCN(c3nc(-c4ccccc4F)nc4ccccc34)CC2)cc1,-10.1% (inactive),–
CCc1nc2c(OCc3cccc(OC)c3)cccn2c1N(C)C(=O)C(C)C,-1.92% (inactive),–
COc1ccc(Cn2c(=O)c3oc4ccccc4c3n(CC(=O)Nc3ccc(F)cc3F)c2=O)cc1,0.208% (inactive),–
Cc1cccc([C@@H]2[C@@H]3C(=O)N(Cc4ccccc4)C(=O)[C@@H]3[C@]3(C)C(=O)N(c4ccc(Br)cc4)C(=O)N23)c1,-6.57% (inactive),–
CC(C)c1ccc(NC(=O)CN(C)S(=O)(=O)c2ccc3c(c2)c(=O)n(C)c(=O)n3C)cc1,-16.7% (inactive),–
CC(C)(C)OC(=O)N(Cc1ccco1)S(=O)(=O)c1ccccc1Br,6.04% (inactive),–
COc1ccc(/C=C/c2ccnc3ccccc23)cc1OC,-22.7% (inactive),–

SMILES,"activity, negative = inhibition",Potency
CCOc1ccc2nc(C(=O)N3CCCC(C)C3)sc2c1 (configuration not stated),3.8% (inactive),–
CCCCSc1ncnc2c1sc1nc(N3CCOCC3)c3c(c12)CCCC3,4.55% (inactive),–
CCCOc1cccc(C(=O)Nc2cccc(NC(=O)c3ccc(C(C)(C)C)cc3)c2)c1,-8.91% (inactive),–
COc1ccc(CCNC(=O)CCCCn2c(=O)c3ccccc3n(Cc3ccccc3)c2=O)cc1OC,4.39% (inactive),–
COc1ccc(C2C(=O)N(C3CCCCC3)CC(=O)N2Cc2ccccc2Cl)cc1OC (configuration not stated),0.844% (inactive),–
Cc1cc2c(cc1C)N1C(=O)c3cc4ccccc4cc3NC(=O)C1C(=O)N2 (configuration not stated),–,12.6 µM (active)
Cc1ccc(NC(=O)c2cccnc2C(=O)Nc2ccc(C)cc2)cc1,-10.9% (inactive),–
CCc1ccc(NC(=O)Nc2ccncc2)cc1,-6.39% (inactive),–
Cc1nc2cc(C(F)(F)F)ccc2n1CCNc1nc(-c2cc(Cl)c(N)c(Cl)c2)cs1,–,11.2 µM (active)
O=S(=O)(NCc1ccccc1Br)c1ccccc1Br,-10.9% (inactive),–
COc1ccc(CC(N)c2csc(NC(=O)Nc3ccc(C(C)C)cc3)n2)cc1 (configuration not stated),-98.2% (inactive),–
COC(=O)N/N=C/c1cn(CCCOc2ccc(C)cc2)c2ccccc12,–,14.1 µM (active)
Cc1cccc(NC(=O)c2ccc([N+](=O)[O-])o2)c1,–,11.2 µM (active)
O=C(C[C@H]1C[C@H](C(=O)N2CCOCC2)[C@@]2(CCC3CCCC3)c3[nH]c4ccc(Cl)cc4c3CCN2C1=O)NCc1ccco1,-11.8% (inactive),–
CC(=O)c1ccc(NC(c2ccc(F)cc2)c2nnc(-c3ccccc3)o2)cc1 (configuration not stated),0.279% (inactive),–
Cc1oc2ccc(O)c(CN3CCC(C)CC3)c2c1C(=O)Nc1ccccc1,17.7% (inactive),–
CCc1nn(CCCC(=O)NCc2ccccc2OC)c(=O)c2cc3occc3n12,-7.43% (inactive),–
Cc1cc(C)nc(SC(C)C(=O)N/N=C/c2cccs2)n1 (configuration not stated),4.28% (inactive),–
Oc1ccc(CNc2ccccc2O)cc1,–,12.6 µM (active)
O=C(COc1ccc(Br)cc1F)NC1CCN(Cc2ccccc2)CC1,13.6% (inactive),–
O=C(CC(c1cccs1)N1Cc2ccccc2C1=O)Nc1ccc(F)cc1F (configuration not stated),-4.03% (inactive),–
COc1ccc2[nH]c3c(c2c1)CCN1C(=O)C(CC(=O)NCCCN(C)C)C[C@H](C(=O)N2CCOCC2)[C@@]31CCC1CCCC1 (some centres not stated),3.02% (inactive),–
Cc1ccc(OCC(=O)OCc2cc(=O)n3nc(C4CC4)sc3n2)cc1C,4.88% (inactive),–
CCN(CC)CCNC(=O)c1cc2c(=O)oc3ccc(C)cc3c2s1,-1.4% (inactive),–
Cc1oc2cc(Br)c(O)c(Br)c2c1C(=O)c1ccccc1,-23% (inactive),–

SMILES,"activity, negative = inhibition",Potency
CCOc1ccc(-c2n[nH]c3c2C(c2ccccc2OC)N(c2ccc(Br)cc2)C3=O)cc1 (configuration not stated),1.86% (inactive),–
Cc1cccc(NC(=O)c2ccc3nc(C(C)C)oc3c2)c1C,7.16% (inactive),–
Cc1ccc(C)c(S(=O)(=O)N2CCN(C(=O)Nc3ccccc3)CC2)c1,–,inactive
COc1ccc(-c2nc3c4ccccc4n(CC(=O)Nc4ccc(C(C)=O)cc4)c(=O)n3n2)cc1,-19% (inactive),–
Cc1ccc(NC(=O)c2nc(S(=O)(=O)Cc3cccc(C)c3)ncc2Cl)cc1,–,3.16 µM (active)
CCOC(=O)c1c(-c2ccccc2)oc2cc(Br)c(O)c(C=O)c12,0% (inactive),–
Cc1ccc(S(=O)(=O)N2CCN(CC(=O)N/N=C/c3ccc(Br)s3)CC2)cc1,0% (inactive),–
CN(c1ccccc1)S(=O)(=O)c1cc(C(=O)N2CCN(c3ncccn3)CC2)ccc1Cl,-18.2% (inactive),–
C=CC[n+]1c(-c2ccc(C)cc2)csc1NNC(=O)Nc1ccccc1,–,11.2 µM (active)
COc1ccccc1OCCNC(=O)c1cc([N+](=O)[O-])cc([N+](=O)[O-])c1,4.16% (inactive),–
COc1ccc(NC(=O)Cn2c(=O)n(CCC(C)C)c(=O)c3cccnc32)cc1Cl,-6.53% (inactive),–
COc1ccc(/C=C/C(=O)c2ccc(NS(=O)(=O)c3ccc(C)cc3)cc2)cc1O,–,12.6 µM (active)
O=C1c2ccccc2C(=O)N1CCOc1ccc(F)cc1,-1.94% (inactive),–
COc1cc(OC)cc(-c2nc3nc(C)c(CCC(=O)Nc4ccccc4)c(C)n3n2)c1,-0.887% (inactive),–
Cc1cccc(-c2nnc(SC(C)C(=O)Nc3ccccc3)n2C)c1 (configuration not stated),-24.7% (inactive),–
Cc1ccc(CNC(=O)CSc2c(C)cnc3c2c(=O)n(C)c(=O)n3C)cc1,3.08% (inactive),–
Cc1ccc(-c2cnc(C3CC3)o2)cc1S(=O)(=O)Nc1cccc(C)c1C,-1.77% (inactive),–
Cc1cccc(N2CCN(C(=O)Cn3ncc4c5ccccc5n(C)c4c3=O)CC2C)c1 (configuration not stated),13.2% (inactive),–
Cc1ccc(CCNC(=O)c2nnc(Cc3cccc(F)c3)o2)cc1,-9.99% (inactive),–
O=C(Nc1cccc(F)c1)NC1CCCCCCC1,0% (inactive),–
O=S1(=O)CC(N2CCC(Cc3ccccc3)CC2)CN1Cc1ccccc1 (configuration not stated),-44.1% (inactive),–
COc1ccc(Br)cc1C1CC(=O)Nc2c1c(C)nn2-c1nc(C)cc(C)n1 (configuration not stated),-3.57% (inactive),–
Cc1nc2c(OCc3cccc(Cl)c3)cccn2c1N(C)CC1CC1,-16.2% (inactive),–
CCOC(=O)c1ccc(-c2ccc(/C=C(\C#N)C(=O)Nc3ccc(C)cc3)o2)cc1,-1.98% (inactive),–
CC(=O)N1c2ccccc2CC1C(=O)N1CCN(c2ccc(F)cc2)CC1 (configuration not stated),0.952% (inactive),–

SMILES,"activity, negative = inhibition",Potency
Cc1ccc(C)c(Nc2nnc(-c3ccc(C)c(S(=O)(=O)N4CCCCC4)c3)c3ccccc23)c1,-18.5% (inactive),–
CC(C)N(C(=O)[C@H]1C[C@H](CC(=O)NC(C)(C)C)C(=O)N2CCc3c([nH]c4ccc(Cl)cc34)[C@]12C)C(C)C,–,11.2 µM (active)
O=C(CSc1nc2c(c(=O)[nH]1)CN(Cc1ccc3c(c1)OCO3)CC2)Nc1cc(F)ccc1F,-4.36% (inactive),–
CC1(C)C=Cc2c(ccc(C(=O)/C=C/c3ccccc3)c2O)O1,-2.51% (inactive),–
Cc1cccc(-n2ncc(C(=O)N3CCc4ccccc4C3)c2C2CCN(C(=O)OC(C)(C)C)CC2)c1,2.06% (inactive),–
CCCc1cc(C(=O)Nc2ccc(Cl)cn2)cs1,-13.9% (inactive),–
CC(C)(C)c1ccc(C(=O)N2CCC(c3nc(-c4ccc(S(=O)(=O)N5CCCC5)cc4)no3)CC2)cc1,0% (inactive),–
CC(=O)Nc1cc(C(=O)NCc2ccc(F)cc2Cl)ccc1Sc1ccc(Cl)cc1,0% (inactive),–
O=C(CSc1nc(Nc2ccc(F)c(F)c2)c2ccccc2n1)c1ccc(Cl)cc1,0% (inactive),–
O=C1CC(c2ccc(F)cc2F)c2cc3c(cc2N1)OCO3 (configuration not stated),-29.4% (inactive),–
Cn1c(=O)n(C)c2cc(S(=O)(=O)N3CCCc4ccccc43)ccc21,–,12.6 µM (active)
CCCN(CCC)CCCNC(=O)Cn1ncc2c3ccccc3n(Cc3ccccc3)c2c1=O,1.04% (inactive),–
O=CNc1cc(-c2ccc(C(=O)N3CCOCC3)cc2)cn2c(-c3ccc(F)cc3)cnc12,-0.898% (inactive),–
CCOC(=O)c1ccc(NC(=O)Cn2c(=O)n(-c3ccc(C)cc3)c(=O)c3c2cnn3C)cc1,-13.3% (inactive),–
O=C(Nc1ccccc1)Oc1cccc2cccnc12,–,8.91 µM (active)
Cc1ccc(CCNC(=O)c2ccc(CS(=O)(=O)Cc3cccc(C)c3)o2)cc1,-36% (inactive),–
CN(C)c1ccc(/C=c2\[nH]c(=O)/c(=C/c3ccc(N(C)C)cc3)[nH]c2=O)cc1,9.71% (inactive),–
Cc1ccc2c(=O)cc(C(=O)Nc3sc4c(c3C(=O)NCc3cccnc3)CCCC4)oc2c1,73.5% (inactive),–
CCOC(=O)N1CCN(c2cc(C)c([N+](=O)[O-])cc2F)CC1,7.48% (inactive),–
CCOC(=O)c1c(C)[nH]c(CCC(=O)NCCCN2CCN(c3cc(C)ccc3C)CC2)c1C,-20.3% (inactive),–
Cc1ccc(Cl)cc1N(C)C(=O)C1CCCN(c2ncnc3onc(-c4ccc(F)cc4)c23)C1 (configuration not stated),–,11.2 µM (active)
CCCOc1ccc(F)cc1-c1cc(C(=O)Nc2ccc(F)c(Cl)c2)[nH]n1,–,11.2 µM (active)
